The record followed here is the supplement of paper PMC10515830.

Counter-ions that a name gives are not always drawn.

This assay concerns Danio rerio larvae (5 dpf). In words: difference in startle response vs DMSO (percentage points); higher = stronger startle than DMSO. To be noted: 10 µM; exposure time 6 h. An outline of the steps:
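In 96-well plates, 48 wild-type zebrafish larvae aged 5 dpf per compound received 100 µL egg water with library compound at 10 µM final for 6 h. Three hours into this, a 3-h programme of moving lines and 100 ms, 400Hz tones ran at 28.5 ℃ while plates were photographed every 6 s. Z-LaP Tracker scored the behaviours, and each is given as the compound mean minus the vehicle control mean in percentage points.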
Consider `Cc1ccc(O)c([C@H](CCN(C(C)C)C(C)C)c2ccccc2)c1` [Tolterodine (tartrate)], for which the “difference in startle response” value was -0.221.
Turning to `COC(=O)C1=C(C)NC(C)=C(C(=O)OC(C)C)C1c1cccc2nonc12` (configuration not stated) [Isradipine], the “difference in startle response” value is -10.9.
Under `CC=CC(=O)N(CC)c1ccccc1C` [Crotamiton] stands 3.97; under `CN(C)[C@@H]1C(O)=C(C(N)=O)C(=O)[C@@]2(O)C(O)=C3C(=O)c4c(O)cccc4[C@@](C)(O)[C@H]3C[C@@H]12` [Tetracycline (hydrochloride)], 1.04.
The value for `O=C(O)Cc1ccccc1Nc1c(Cl)cccc1Cl` [Diclofenac (sodium salt)] was -1.39.
`COc1ccc([C@@H]2Sc3ccccc3N(CCN(C)C)C(=O)[C@@H]2OC(C)=O)cc1` [Diltiazem (hydrochloride)]: the “difference in startle response” value was -1.93.
The value for `O=C(NC[C@H]1CN(c2ccc(N3CCOCC3=O)cc2)C(=O)O1)c1ccc(Cl)s1` [Rivaroxaban] was -3.86; that for `C[C@@H](O)[C@H]1C(=O)N2C(C(=O)O)=C(S[C@@H]3CN[C@H](CNS(N)(=O)=O)C3)[C@H](C)[C@H]12` [Doripenem (hydrate)] was -3.28; that for `Cc1cc(NS(=O)(=O)c2ccc(N)cc2)no1` [Sulfamethoxazole] was 4.25.
With `CC(C)OC(=O)C(C)(C)Oc1ccc(C(=O)c2ccc(Cl)cc2)cc1` [Fenofibrate], the “difference in startle response” value was -6.52.
Consider `CCNC(=O)CCC/C=C\C[C@@H]1[C@@H](/C=C/[C@@H](O)CCc2ccccc2)[C@H](O)C[C@@H]1O` [17-phenyl trinor Prostaglandin F2α ethyl amide], for which the “difference in startle response” value is -5.26.
The value for `CC[C@H]1OC(=O)[C@H](C)[C@@H](O[C@H]2C[C@@](C)(OC)[C@@H](O)[C@H](C)O2)[C@H](C)[C@@H](O[C@@H]2O[C@H](C)C[C@H](N(C)C)[C@H]2O)[C@](C)(O)C[C@@H](C)CN(C)[C@H](C)[C@@H](O)[C@]1(C)O` [Azithromycin] was 2.02.
The value for `Cc1nc(-c2ccc(OCC(C)C)c(C#N)c2)sc1C(=O)O` [Febuxostat] was 0.974.
The value for `CC(=O)O[C@]1(C(C)=O)CC[C@H]2[C@@H]3C=C(C)C4=CC(=O)CC[C@]4(C)[C@H]3CC[C@@]21C` [Megestryl Acetate] was -4.3; that for `NC(=O)[C@@H]1CC[C@@H]2CN1C(=O)N2OS(=O)(=O)O` [Avibactam (sodium salt)] was 0.773; that for `CC[C@@H](CO)NCCN[C@@H](CC)CO` [Ethambutol (hydrochloride)] was 1.19.
Regarding `CO[C@H]1/C=C/O[C@@]2(C)Oc3c(C)c(O)c4c(O)c(c5c(nc6cc(C)ccn65)c4c3C2=O)NC(=O)/C(C)=C\C=C\[C@H](C)[C@H](O)[C@@H](C)[C@@H](O)[C@@H](C)[C@H](OC(C)=O)[C@@H]1C` [Rifaximin], the “difference in startle response” value is -5.31.
